The values below come from PubChem BioAssay (NCATS).

Several values for one entry are separate records, joined by “and”; a condition that tells them apart may be missing. Equal entries are not always repeated. Activity calls are given as the source filed them. Calls come from the whole dose curve; as a rule, active = well fitted activation curve with a large enough effect; inconclusive = small, poorly fitted or top-dose-only effect; inactive = flat fitted curve, though single readings scatter.

Chain of Peroxisome proliferator-activated receptor alpha (Homo sapiens) (Q07869 whole entry, looked up): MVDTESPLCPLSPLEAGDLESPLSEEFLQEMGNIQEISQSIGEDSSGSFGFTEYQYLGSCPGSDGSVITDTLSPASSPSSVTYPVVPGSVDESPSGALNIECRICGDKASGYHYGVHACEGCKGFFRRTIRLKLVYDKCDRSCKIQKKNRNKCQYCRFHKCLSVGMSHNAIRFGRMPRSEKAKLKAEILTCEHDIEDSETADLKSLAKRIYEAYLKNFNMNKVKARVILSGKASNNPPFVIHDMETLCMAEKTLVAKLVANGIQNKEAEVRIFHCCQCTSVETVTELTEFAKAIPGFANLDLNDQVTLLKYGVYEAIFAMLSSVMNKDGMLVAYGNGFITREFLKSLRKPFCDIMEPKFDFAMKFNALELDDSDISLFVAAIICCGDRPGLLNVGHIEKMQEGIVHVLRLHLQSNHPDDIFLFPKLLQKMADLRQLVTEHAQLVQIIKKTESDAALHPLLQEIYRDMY

This assay deals with Peroxisome proliferator-activated receptor alpha (Homo sapiens) (UniProt Q07869). As to the kind of experiment: qHTS assay for small molecule agonists of the peroxisome proliferator-activated receptor alpha (PPARalpha) signaling pathway (AID 651778). Note: % of control where 0% means no effect. Conditions: PathHunter PPARalpha complementation, chemiluminescence, 6 h; max response: hits give high values. An excerpt:
National Center for Advancing Translational Sciences [NCATS]
NIH Chemical Genomics Center [NCGC]
U.S. Environmental Protection Agency [EPA]
National Institutes of Environmental Health Sciences [NIEHS]
National Toxicology Program [NTP]
The Peroxisome proliferator-activated receptors (PPARs) are lipid-activated transcription factors of the nuclear receptor superfamily with three distinct subtypes (alpha, garmma and beta/delta). All these subtypes heterodimerize with retinoid X receptor and have different physiological functions. PPARalpha is highly expressed in tissues with high rates of mitochondrial fatty acid oxidation, such as liver, heart, muscle, kidney and cells of the arterial wall. PPARalpha is a major regulator of lipid metabolism and energy homeostasis.
A cell based assay was used to identify activators of PPARalpha. The assay detects binding of a ligand to PPARalpha leading to its activation, translocation and complementation thus forming a functional enzyme capable of hydrolyzing the substrate molecule and generating chemiluminescent signal.
2,000 cells in 6 uL/well were dispensed into white wall/solid bottom 1536-well plates using a Multidrop Combi (Thermo Scientific) dispenser. After incubation 37 C and 5% CO2 overnight, 23 nL compound or DMSO only were transferred by a pin tool. The plates were incubated for 6 hr at 37 C and 5% CO2. 3 ul PathHunter detection reagent (Discoverx) was then added to each well and following 60 min incubation at room temperature, chemiluminescence was quantified on a ViewLux CCD-based plate reader.
(In general: qHTS replaces the single test concentration by a dilution series.)
For the compound `[CH3][Sn]([Cl])([Cl])[Cl]`, the max response was 0.635% (inactive).
Take `CNC(=O)Oc1cc(C)c(SC)c(C)c1`: the max response is 0.9% (inactive).
In the case of `CC(C1CC1)C(O)(Cn1cncn1)c1ccc(Cl)cc1` (stereo not given) it was -1.34% (inactive); in that of `CCOP(=S)(OCC)OC(Cl)C(Cl)(Cl)Cl` (stereo not given), -1.33% (inactive); in that of `CC1(C)CCC(Cc2ccc(Cl)cc2)C1(O)Cn1cncn1` (stereo not given), -1.67% (inactive).
Turning to `CCCCCCCCCCCCC1=C(OC(C)=O)C(=O)c2ccccc2C1=O`, the max response was -5.69% (inactive).
With `FC(F)(F)c1ccc(OCCCOc2c(Cl)cc(OCC=C(Cl)Cl)cc2Cl)nc1` the figure was -0.598% (inactive).
As for `CCc1cc(C)cc(CC)c1-c1c(OC(=O)C(C)(C)C)n2n(c1=O)CCOCC2`, the max response is -1.33% (inactive).
`CCC(C)(NC(=O)c1cc(Cl)c(C)c(Cl)c1)C(=O)CCl` (stereo not given): the max response is 0.829% (inactive).
On to `COP(=O)(OC)OC(Br)C(Cl)(Cl)Br` (stereo not given), for which the max response is -1.63% (inactive).
Turning to `c1cc2c3c(cccc3c1)CC2`, the max response is -0.57% (inactive).
With `CCCCN(CC)C(=O)SCCC` the figure was 0.725% (inactive).
As to `CCCCCCCCCCCC#N`, the max response was -0.162% (inactive).
Regarding `COCC(=O)N(c1c(C)cccc1C)[C@H](C)C(=O)OC`, the max response is -0.29% (inactive).
As to `COC(=O)c1ccccc1S(=O)(=O)NC(=O)N(C)c1nc(C)nc(OC)n1`, the max response was -1.41% (inactive).
Regarding `Cc1ccccc1C(=O)Nc1cccc(OC(C)C)c1`, the max response was -0.819% (inactive).
In the case of `N#CSCSC#N`, the max response was -10% (inactive) and -5.06% (inactive).
For the compound `C#CCO`, the max response was -1.68% (inactive).
`C=CC(=O)OCCCCCC(C)C`: the max response was -1.09% (inactive).
With `CCOP(OCC)OCC` the figure was -2.48% (inactive); with `[CH3][Sn]([CH3])([Cl])[Cl]`, -1.2% (inactive); with `O=C/C(Cl)=C(/Cl)C(=O)O`, -1.15% (inactive).
In the case of `O=C(O)c1nc(Cl)ccc1Cl` it was -1.62% (inactive) and -4.61% (inactive); in that of `CON=C(C(=O)OC)c1ccccc1CO/N=C(\C)c1cccc(C(F)(F)F)c1`, 3.69% (inactive).
In the case of `c1cc[n+]2c(c1)-c1cccc[n+]1CC2` it was -2.84% (inactive); in that of `CC(C)=C[C@@H]1[C@@H](C(=O)OCN2C(=O)C3=C(CCCC3)C2=O)C1(C)C`, -0.573% (inactive); in that of `CCCN(CCOc1c(Cl)cc(Cl)cc1Cl)C(=O)n1ccnc1`, -1.45% (inactive) and -1.52% (inactive).
In the case of `CCOP(=O)(OCC)SCSC(C)(C)C`, the max response was 0.241% (inactive).
As for `CN(c1c(Br)cc(Br)cc1Br)c1c([N+](=O)[O-])cc([N+](=O)[O-])cc1C(F)(F)F`, the max response is -2.57% (inactive).
With `CCC[CH2][Sn]([CH2]CCC)([CH2]CCC)[O][Sn]([CH2]CCC)([CH2]CCC)[CH2]CCC` the figure was 5.55% (inactive).
Regarding `O=C=Nc1ccc(Cl)cc1`, the max response is -0.75% (inactive).
For `CCNS(=O)(=O)C(F)(F)C(F)(F)C(F)(F)C(F)(F)C(F)(F)C(F)(F)C(F)(F)C(F)(F)F`, the max response was 5.8% (inactive).
`O=C(O)COc1ccc(Cl)cc1`: the max response was -2.55% (inactive).
Take `O=C(NC(=O)c1c(F)cccc1F)Nc1ccc(Cl)cc1`: the max response is -1.48% (inactive).
Consider `Cc1cc(Cl)ccc1O[C@H](C)C(=O)O`, for which the max response was -1.51% (inactive).
In the case of `CCCCCCCCn1sccc1=O` it was -5.93% (inactive) and -2.13% (inactive); in that of `CNC(=O)Oc1cc(C)cc(C(C)C)c1`, 4.47% (inactive).
On to `O=C(Nc1ccccc1)Nc1cnns1`, for which the max response is 0.0118% (inactive).
For `CC1(c2ccc(Oc3ccccc3)cc2)OC(=O)N(Nc2ccccc2)C1=O` (stereo not given), the max response is 11.6% (inactive).
For `c1ccc2c(c1)oc1ccccc12`, the max response was 0.628% (inactive).
